From PubChem BioAssay AID1159580 (chemical genetic matrix, 2015)
“And” between values parts separate entries of the source, which are not always exact repeats. Identical values can stand only once. About 2,000 (36%) of roughly 5,500 compounds were called active. Roughly 18% stayed inconclusive and do not appear here. Rule as the data show it: active = normalized growth mostly below about 0.91 (no sharp cut-off); inconclusive = no clear call, values can overlap the other calls; inactive = mostly above about 0.92. The list shows a part of the results.

Assay: chemical genetic growth profiling, strain panel (AID 1159580);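 also: tested at 20 µM; growth read once vehicle control cultures reached saturation at 30 °C; 1 = growth at the plate median or of vehicle wells; lower values mean less growth of the strain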
Details: S. cerevisiae deletion strains, growth OD

Measured: normalized growth

C[C@]12CCC(=O)C=C1CCC1C2C(=O)C[C@@]2(C)C1CC[C@]2(O)C(=O)CO (stereo partly drawn)
inactive: locus YAL013W, strain DEP1, hits give low values 1 | locus YAL021C, strain ccr4, hits give low values 1.01 | locus YAL026C, strain drs2, hits give low values 1 | locus YAL030W, strain snc1, hits give low values 1 | locus YBL061C, strain skt5, hits give low values 1 | locus YBR009C, strain hhf1, hits give low values 0.992 | locus YBR021W, strain FUR4, hits give low values 1 | locus YBR023C, strain chs3, hits give low values 1.01 | locus YBR171W, strain sec66, hits give low values 1.01 | locus YBR229C, strain ROT2, hits give low values 1 | locus YBR231C, strain swc5, hits give low values 0.986 | locus YBR279W, strain paf1, hits give low values 1 | locus YCL011C, strain gbp2, hits give low values 1.01 | locus YCL016C, strain dcc1, hits give low values 1 | locus YCL029C, strain bik1, hits give low values 1.01 | locus YCL061C, strain MRC1, hits give low values 0.999 | locus YCL069W, strain vba3, hits give low values 1 | locus YCR088W, strain abp1, hits give low values 1.01 | locus YDL005C, strain med2, hits give low values 0.993 | locus YDL035C, strain GPR1, hits give low values 1.02 | locus YDL040C, strain nat1, hits give low values 1 | locus YDL074C, strain BRE1, hits give low values 1.05 | locus YDL101C, strain DUN1, hits give low values 1 | locus YDL134C, strain PPH21, hits give low values 0.986 | locus YDL185W, strain tfp1, hits give low values 1.01 | locus YDL192W, strain arf1, hits give low values 1.02 | locus YDR001C, strain nth1, hits give low values 1 | locus YDR069C, strain doa4, hits give low values 0.988 | locus YDR101C, strain arx1, hits give low values 1.04 | locus YDR137W, strain rgp1, hits give low values 1.01 | locus YDR159W, strain sac3, hits give low values 0.981 | locus YDR162C, strain NBP2, hits give low values 0.984 | locus YDR195W, strain ref2 0.973 | locus YDR297W, strain sur2, hits give low values 1 | locus YDR318W, strain mcm21, hits give low values 0.986 | locus YDR334W, strain swr1, hits give low values 1.01 | locus YDR335W, strain msn5, hits give low values 1.01 | locus YDR388W, hits give low values 1.01 | locus YDR392W, strain spt3, hits give low values 0.929 | locus YDR502C, strain sam2, hits give low values 1.01 | locus YEL003W, strain gim4, hits give low values 1.01 | locus YEL037C, strain rad23, hits give low values 1.01 | locus YEL061C, strain CIN8 (second series), hits give low values 1.01 | locus YEL061C, strain CIN8, hits give low values 0.998 | locus YER015W, strain faa2, hits give low values 1 | locus YER016W, strain bim1, hits give low values 1 | locus YER110C, hits give low values 1.01 | locus YER111C, strain swi4, hits give low values 1 | locus YER155C, strain BEM2 (second series), hits give low values 1 | locus YER155C, strain BEM2, hits give low values 1 | locus YER167W, strain BCK2, hits give low values 0.994 | locus YFR010W, strain ubp6, hits give low values 1 | locus YGL078C, strain dbp3, hits give low values 1.02 | locus YGL086W, strain mad1, hits give low values 1.02 | locus YGL167C, strain pmr1, hits give low values 1 | locus YGL173C, strain kem1, hits give low values 1.01 | locus YGL227W, strain vid30, hits give low values 1 | locus YGL240W, strain doc1, hits give low values 0.975 | locus YGL248W, strain PDE1, hits give low values 0.984 | locus YGL253W, strain hxk2, hits give low values 1.01 | locus YGR078C, strain PAC10, hits give low values 0.986 | locus YGR135W, strain pre9, hits give low values 0.968 | locus YGR229C, strain SMI1, hits give low values 0.989 | locus YGR252W, strain gcn5, hits give low values 0.976 | locus YHR013C, strain ard1, hits give low values 0.979 | locus YHR027C, strain rpn1, hits give low values 1.01 | locus YHR030C, strain SLT2, hits give low values 0.995 and 0.999 | locus YHR079C, strain IRE1 (second series), hits give low values 1.01 | locus YHR079C, strain IRE1, hits give low values 0.985 | locus YHR094C, strain hxt1, hits give low values 0.996 | locus YHR129C, strain ARP1, hits give low values 1 | locus YHR142W, strain chs7, hits give low values 1.02 | locus YHR200W, strain rpn10, hits give low values 0.999 | locus YIL066C, strain RNR3, hits give low values 0.987 | locus YIL073C, strain SPO22, hits give low values 1.04 | locus YIL125W, strain kgd1, hits give low values 1.01 | locus YIR030C, strain dcg1, hits give low values 0.997 | locus YJL092W, strain hpr5, hits give low values 1.01 | locus YJL095W, strain BCK1 (second series), hits give low values 1.01 | locus YJL095W, strain BCK1, hits give low values 0.975 and 0.986 | locus YJL115W, strain asf1, hits give low values 1.01 | locus YJL129C, strain trk1, hits give low values 1.01 | locus YJL134W, strain LCB3, hits give low values 1 | locus YJL154C, strain vps35, hits give low values 1.02 | locus YJL164C, strain tpk1, hits give low values 0.996 | locus YJL166W, strain qcr8, hits give low values 0.987 | locus YJL168C, strain set2, hits give low values 1.01 | locus YJL187C, strain SWE1 (second series), hits give low values 0.994
